Measurements: PubChem BioAssay (EPA / NIEHS)
Inconclusive results are not listed. A structure can be active in one record and inactive in another. The source made the active and inactive calls. The calls were made as follows, unless noted: active = hit-call score of the fitted dose curve at least 0.9, where 1 is the maximum; inactive = score below 0.9.

Assays:
[1] = read-out: Nuclear factor erythroid 2-related factor 2 (Homo sapiens) (UniProt Q16236); assay: LTEA_HepaRG_NFE2L2: Life Technologies and Expression Analysis (LTEA) Assay for Nuclear factor erythroid 2-related factor 2 (NFE2L2) Transcription Factor using HepaRG (AID 2283527); conditions: mRNA level, 48 h; actives raise or lower the signal;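 as to outcome: TaqMan qRT-PCR transcript level normalised to ACTB GAPDH and POLR2A housekeeping genes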
Outline: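 Differentiated human HepaRG cells, serum-free induction medium, exposed 48 h in duplicate to eight half-log concentrations up to 100 uM in 0.5% DMSO. NFE2L2 mRNA by Fluidigm TaqMan qRT-PCR, normalised to ACTB, GAPDH, POLR2A; bidirectional change versus DMSO.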

[2] = read-out: Signal transducer and activator of transcription 3 (Homo sapiens) (UniProt P40763); assay: LTEA_HepaRG_STAT3: Life Technologies and Expression Analysis (LTEA) Assay for Signal transducer and activator of transcription (STAT3) using HepaRG (AID 2283529); conditions: mRNA level, 48 h; actives raise or lower the signal
Outline: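 Differentiated HepaRG cells, serum-free induction medium, dosed 48 h in duplicate, 8 half-log concentrations from 100 uM in 0.5% DMSO. STAT3 mRNA by qRT-PCR, normalised to ACTB, GAPDH, POLR2A; bidirectional fit versus DMSO.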

[3] = read-out: solute carrier (SLCO1B1), SLCO1B1 (gene 10599); assay: LTEA_HepaRG_SLCO1B1: Life Technologies and Expression Analysis (LTEA) Assay for solute carrier (SLCO1B1) using HepaRG (AID 2283530); conditions: mRNA level, 48 h; actives raise or lower the signal
Outline: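 Gain or loss of SLCO1B1 mRNA is fitted against the 0.5% DMSO vehicle in human HepaRG liver cells treated 48 h at up to 100 uM in half-log steps. Expression comes from qRT-PCR normalized to endogenous controls.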

[4] = read-out: sulfotransferase 2A1 (SULT2A1), SULT2A1 (gene 6822); assay: LTEA_HepaRG_SULT2A1: Life Technologies and Expression Analysis (LTEA) Assay for sulfotransferase 2A1 (SULT2A1) using HepaRG (AID 2283531); conditions: mRNA level, 48 h; actives raise or lower the signal
Outline: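 Cells were plated and cultured 48 h, switched to serum-free induction medium, then dosed in duplicate for 48 h (8 concentrations, max 100 uM). RNA was isolated and SULT2A1 expression measured by qRT-PCR; gain or loss of signal fitted relative to DMSO.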

[5] = read-out: Transforming Growth Factor (TGFA), TGFA (gene 7039); assay: LTEA_HepaRG_TGFA: Life Technologies and Expression Analysis (LTEA) Assay for Transforming Growth Factor (TGFA) using HepaRG (AID 2283532); conditions: mRNA level, 48 h; actives raise or lower the signal
Outline: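 Differentiated HepaRG cells exposed 48 hours in serum-free induction medium, 0.5% DMSO vehicle, 8-point half-log series from 100 uM, in duplicate. TGFA mRNA by TaqMan qRT-PCR, normalised to ACTB, GAPDH, POLR2A; bidirectional fit versus DMSO.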

[6] = read-out: TIMP1, TIMP1 (gene 7076); assay: LTEA_HepaRG_TIMP1: Life Technologies and Expression Analysis (LTEA) Assay for TIMP1 using HepaRG (AID 2283534); conditions: mRNA level, 48 h; actives raise or lower the signal;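 as to outcome: TaqMan qRT-PCR signal normalized to ACTB GAPDH and POLR2A housekeeping genes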
Outline: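 We dosed human liver HepaRG cultures for 48 hours with up to 100 uM test chemical and measured TIMP1 expression by qRT-PCR. Activity in either direction is fitted relative to the 0.5% DMSO vehicle.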

[7] = read-out: Tumor necrosis factor receptor 1 (TNFRSF1A), TNFRSF1A (gene 7132); assay: LTEA_HepaRG_TNFRSF1A: Life Technologies and Expression Analysis (LTEA) Assay for Tumor necrosis factor receptor 1 (TNFRSF1A) using HepaRG (AID 2283535); conditions: mRNA level, 48 h; actives raise or lower the signal
Outline: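 Expression of TNFRSF1A in human HepaRG liver cells was measured by qRT-PCR 48 h after chemical dosing (maximum 100 uM). Bidirectional curve fitting used 0.5% DMSO as baseline.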

[8] = read-out: Thyroid Hormone Responsive (THRSP), THRSP (gene 7069); assay: LTEA_HepaRG_THRSP: Life Technologies and Expression Analysis (LTEA) Assay for Thyroid Hormone Responsive (THRSP) using HepaRG (AID 2283536); conditions: mRNA level, 48 h; actives raise or lower the signal
Outline: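 Differentiated HepaRG cells treated 48 h in serum-free induction medium with 8 half-log concentrations up to 100 uM (0.5% DMSO), duplicates. THRSP mRNA by TaqMan qRT-PCR normalised to ACTB, GAPDH, POLR2A; bidirectional fit versus DMSO.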

[9] = read-out: UDP glucuronosyltransferase (UGT1A1), UGT1A1 (gene 54658); assay: LTEA_HepaRG_UGT1A1: Life Technologies and Expression Analysis (LTEA) Assay for UDP glucuronosyltransferase (UGT1A1) using HepaRG (AID 2283538); conditions: mRNA level, 48 h; actives raise or lower the signal
Outline: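 Readout is UGT1A1 transcript level by qRT-PCR, normalized to three housekeeping genes, after 48 h chemical treatment of HepaRG cells. Concentrations ran from 100 uM down in half-log steps with 0.5% DMSO, and gain or loss relative to DMSO was fitted.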

[10] = read-out: UDP glucuronosyltransferase (UGT1A6), UGT1A6 (gene 54578); assay: LTEA_HepaRG_UGT1A6: Life Technologies and Expression Analysis (LTEA) Assay for UDP glucuronosyltransferase (UGT1A6) using HepaRG (AID 2283539); conditions: mRNA level, 48 h; actives raise or lower the signal
Outline: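 Endpoint is UGT1A6 transcript induction or loss in a human liver cell line, quantified by TaqMan qRT-PCR 48 h after dosing. Concentrations ran from 100 uM downward in half-log steps in 0.5% DMSO; activity was fitted in both directions versus vehicle.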

[11] = read-out: X-box binding protein 1 (XBP1), XBP1 (gene 7494); assay: LTEA_HepaRG_XBP1: Life Technologies and Expression Analysis (LTEA) Assay for X-box binding protein 1 (XBP1) using HepaRG (AID 2283540); conditions: mRNA level, 48 h; actives raise or lower the signal
Outline: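 Human HepaRG monolayers receive test chemical for 48 h across an eight-point half-log series starting at 100 uM. XBP1 mRNA gain or loss is scored against DMSO by qRT-PCR.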

[12] = LTEA_HepaRG_LDH_cytotoxicity: Cytotoxicity Assessment in the Life Technologies and Expression Analysis (LTEA) Assay (AID 2283563; active = hit-call score of the fitted dose curve at least 0.9, where 1 is the maximum;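 as to AC50: LDH activity released into spent culture medium as a marker of cell death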)
Outline: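 Human HepaRG hepatic cells are treated with test chemicals for 48 h at up to 100 uM in 0.5% DMSO. Cytotoxicity is scored from medium LDH against the vehicle control.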

[13] = read-out: Cellular tumor antigen p53 (Homo sapiens) (UniProt P04637); assay: LTEA_HepaRG_TP53: Life Technologies and Expression Analysis (LTEA) Assay for Tumor Protein P53 (TP53) using HepaRG (AID 2283537); conditions: mRNA level, 48 h; actives raise or lower the signal
Outline: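 Read-out is TP53 transcript level by microfluidic qRT-PCR, normalised to three housekeeping genes and fitted bidirectionally against DMSO. Human HepaRG cells received compounds for 48 h, highest concentration 100 uM.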

[14] = TOX21_p53_BLA_p2_viability: Viability Assessment in the Tox21 HCT-116 p53 Agonism Beta-lactamase Assay, Phase 2 (AID 2283591; active = hit-call score of the fitted dose curve at least 0.9, where 1 is the maximum;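 also: compound exposure lasted 16 h at 37 °C; actives lower the ATP signal meaning cytotoxicity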)
Outline: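 HCT116 p53-bla cells, 4000/well, dosed after 5 h plating (217-fold dilution of DMSO stocks) and incubated 16 h at 37C. Viability taken as cellular ATP by CellTiter-Glo luminescence after 30 min RT; signal loss marks cytotoxicity.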

[15] = molecular target: Cellular tumor antigen p53 (Homo sapiens) (UniProt P04637); assay: TOX21_p53_BLA_p2_ratio: Tox21 HCT-116 p53 Agonism Beta-lactamase Assay, Ratio, Phase 2 (AID 2283592; active = hit-call score of the fitted dose curve at least 0.9, where 1 is the maximum)
Outline: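 An inducible beta-lactamase reporter in HCT116 cells signals p53 pathway activation. After 16 h chemical exposure at 37C, cells load CCF4-AM substrate for 2 h at room temperature; activity is the cleaved/uncleaved emission ratio relative to DMSO.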

[16] = TOX21_p53_BLA_p3_viability: Viability Assessment in the Tox21 HCT-116 p53 Agonism Beta-lactamase Assay, Phase 3 (AID 2283593; active = hit-call score of the fitted dose curve at least 0.9, where 1 is the maximum;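 also: cells exposed to compound for 16 h before reading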)
Outline: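 HCT116 cells, 4000/well, dosed 5 h after plating by pin transfer (217-fold dilution from DMSO stock) and incubated 16 h at 37C, 5% CO2. Viability read as ATP luminescence with CellTiter-Glo after 30 min at room temperature.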

[17] = molecular target: Cellular tumor antigen p53 (Homo sapiens) (UniProt P04637); assay: TOX21_p53_BLA_p3_ratio: Tox21 HCT-116 p53 Agonism Beta-lactamase Assay, Ratio, Phase 3 (AID 2283596; active = hit-call score of the fitted dose curve at least 0.9, where 1 is the maximum)
Outline: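 HCT116 p53-bla cells (4000/well) given compound in DMSO (217-fold dilution) after 5 h, incubated 16 h at 37C. CCF4-AM substrate 2 h at room temperature; 460/530 nm emission ratio, gain fitted against DMSO.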

[18] = ATG_XTT_Cytotoxicity: Cytotoxicity Assessment in the Attagene TRANS-FACTORIAL HepG2 Assay (AID 2283584; active = hit-call score of the fitted dose curve at least 0.9, where 1 is the maximum;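 as to AC50: XTT signal for cell number as viability in transfected HepG2 cells; cells exposed to compound for 24 h before reading; active means loss of viability signal versus DMSO baseline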)
Outline: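 Transfect HepG2 with GAL4-UAS reporter units, dose compound, incubate 24 h, then measure viable cell number by XTT. Fit concentration response against DMSO baseline.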

[19] = read-out: Transforming Growth Factor (TGFB1), TGFB1 (gene 7040); assay: LTEA_HepaRG_TGFB1: Life Technologies and Expression Analysis (LTEA) Assay for Transforming Growth Factor (TGFB1) Transporter using HepaRG (AID 2283533); conditions: mRNA level, 48 h; actives raise or lower the signal
Outline: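 Expression change of TGFB1 in human HepaRG cells is measured after a 48 h chemical exposure, up to 100 uM in 0.5% DMSO vehicle. Curves are fitted in both directions relative to the DMSO baseline.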

Chain of Cellular tumor antigen p53 (Homo sapiens) (P04637 whole entry, looked up): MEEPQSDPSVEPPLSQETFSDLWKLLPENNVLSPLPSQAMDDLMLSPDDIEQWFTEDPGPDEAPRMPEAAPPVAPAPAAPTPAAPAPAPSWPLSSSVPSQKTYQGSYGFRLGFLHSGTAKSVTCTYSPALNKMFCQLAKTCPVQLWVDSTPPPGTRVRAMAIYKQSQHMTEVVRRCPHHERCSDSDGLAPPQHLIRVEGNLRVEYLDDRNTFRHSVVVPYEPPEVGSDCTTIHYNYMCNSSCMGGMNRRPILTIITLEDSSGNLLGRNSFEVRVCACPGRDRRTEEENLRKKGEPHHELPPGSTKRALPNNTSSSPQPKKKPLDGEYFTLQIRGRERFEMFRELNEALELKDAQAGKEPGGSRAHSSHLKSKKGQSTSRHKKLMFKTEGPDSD
Chain of Nuclear factor erythroid 2-related factor 2 (Homo sapiens) (Q16236 whole entry, looked up): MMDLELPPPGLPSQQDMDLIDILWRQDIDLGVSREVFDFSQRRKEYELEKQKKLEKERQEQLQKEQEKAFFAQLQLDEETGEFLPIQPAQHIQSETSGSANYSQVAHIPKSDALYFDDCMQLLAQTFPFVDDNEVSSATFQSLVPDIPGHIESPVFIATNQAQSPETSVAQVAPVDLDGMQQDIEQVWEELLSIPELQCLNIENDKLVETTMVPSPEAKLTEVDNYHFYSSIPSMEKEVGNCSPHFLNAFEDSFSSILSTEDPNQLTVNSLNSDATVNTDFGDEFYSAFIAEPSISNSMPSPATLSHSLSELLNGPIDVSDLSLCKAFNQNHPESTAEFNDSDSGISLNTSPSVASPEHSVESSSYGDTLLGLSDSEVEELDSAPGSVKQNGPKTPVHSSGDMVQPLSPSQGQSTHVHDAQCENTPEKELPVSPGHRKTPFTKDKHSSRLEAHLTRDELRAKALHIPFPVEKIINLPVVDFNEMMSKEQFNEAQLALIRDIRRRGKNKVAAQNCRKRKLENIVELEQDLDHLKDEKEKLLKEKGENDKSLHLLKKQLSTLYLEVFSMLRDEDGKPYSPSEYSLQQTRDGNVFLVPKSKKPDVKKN
Chain of Signal transducer and activator of transcription 3 (Homo sapiens) (P40763 whole entry, looked up): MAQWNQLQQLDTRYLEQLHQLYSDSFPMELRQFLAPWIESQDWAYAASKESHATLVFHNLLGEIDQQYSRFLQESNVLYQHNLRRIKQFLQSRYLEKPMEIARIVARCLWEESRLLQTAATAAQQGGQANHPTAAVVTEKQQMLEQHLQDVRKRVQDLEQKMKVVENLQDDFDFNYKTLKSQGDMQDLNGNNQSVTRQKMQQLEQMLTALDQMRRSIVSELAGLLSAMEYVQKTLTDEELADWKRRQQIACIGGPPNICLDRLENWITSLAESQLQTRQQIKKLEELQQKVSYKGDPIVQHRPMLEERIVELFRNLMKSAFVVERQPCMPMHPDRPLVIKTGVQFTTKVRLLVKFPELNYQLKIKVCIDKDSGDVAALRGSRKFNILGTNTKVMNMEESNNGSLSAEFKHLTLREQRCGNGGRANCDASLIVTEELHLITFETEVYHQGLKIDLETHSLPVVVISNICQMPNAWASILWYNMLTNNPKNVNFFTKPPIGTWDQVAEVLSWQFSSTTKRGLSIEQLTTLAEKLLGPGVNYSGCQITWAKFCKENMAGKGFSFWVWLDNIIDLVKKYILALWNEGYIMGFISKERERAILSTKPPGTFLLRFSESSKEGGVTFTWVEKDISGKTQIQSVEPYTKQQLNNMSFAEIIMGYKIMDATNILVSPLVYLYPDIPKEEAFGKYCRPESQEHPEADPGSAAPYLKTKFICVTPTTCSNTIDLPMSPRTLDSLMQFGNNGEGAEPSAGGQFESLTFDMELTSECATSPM

SMILES: Cc1ccn2nc(S(=O)(=O)Nc3c(F)cccc3F)nc2n1
- outcome [1]: inactive
- outcome [2]: inactive
- outcome [3]: inactive
- outcome [4]: inactive
- outcome [5]: inactive
- outcome [6]: inactive
- outcome [7]: inactive
- outcome [8]: inactive
- outcome [9]: inactive
- outcome [10]: inactive
- outcome [11]: inactive
- outcome [12]: inactive

SMILES: COP(=O)(OC)OC(Br)C(Cl)(Cl)Br (centres undefined)
- outcome [1]: inactive
- outcome [2]: inactive
- outcome [3]: inactive
- AC50 [4]: 50 µM (active)
- outcome [5]: inactive
- outcome [6]: inactive
- outcome [7]: inactive
- outcome [8]: inactive
- outcome [9]: inactive
- outcome [10]: inactive

SMILES: CC(COc1ccc(Oc2ccccc2)cc1)Oc1ccccn1 (centres undefined)
- outcome [1]: inactive
- outcome [2]: inactive
- outcome [3]: inactive
- outcome [4]: inactive
- outcome [5]: inactive
- outcome [6]: inactive
- outcome [7]: inactive
- AC50 [8]: 16.3 µM (active)
- outcome [13]: inactive
- AC50 [9]: 8.3 µM (active)
- outcome [10]: inactive
- outcome [11]: inactive
- outcome [14]: inactive
- outcome [15]: inactive

SMILES: C[Si](Cn1cncn1)(c1ccc(F)cc1)c1ccc(F)cc1
- AC50 [1]: 39.3 µM (active)
- outcome [2]: inactive
- AC50 [3]: 74.4 µM (active)
- AC50 [4]: 73.5 µM (active)
- AC50 [5]: 65.1 µM (active)
- outcome [6]: inactive
- AC50 [7]: 50 µM (active)
- AC50 [8]: 5.9 µM (active)
- outcome [13]: inactive
- AC50 [9]: 66.3 µM (active)
- AC50 [10]: 50 µM (active)
- AC50 [12]: 33.4 µM (active)
- AC50 [14]: 23.1 µM (active)
- outcome [14]: inactive
- outcome [15]: inactive
- outcome [16]: inactive
- outcome [17]: inactive

SMILES: O=[N+]([O-])c1cc(C(F)(F)F)c(Cl)c([N+](=O)[O-])c1Nc1ncc(C(F)(F)F)cc1Cl
- outcome [1]: inactive
- outcome [2]: inactive
- AC50 [3]: 23.4 µM (active)
- AC50 [4]: 50 µM (active)
- outcome [5]: inactive
- outcome [6]: inactive
- outcome [7]: inactive
- AC50 [8]: 23.9 µM (active)
- AC50 [9]: 79.5 µM (active)
- AC50 [10]: 73.6 µM (active)
- outcome [11]: inactive
- AC50 [18]: 38.8 µM (active)

SMILES: Cc1nn(-c2cc(NS(C)(=O)=O)c(Cl)cc2Cl)c(=O)n1C(F)F
- outcome [1]: inactive
- outcome [2]: inactive
- outcome [3]: inactive
- outcome [4]: inactive
- outcome [5]: inactive
- outcome [6]: inactive
- outcome [7]: inactive
- outcome [8]: inactive
- outcome [13]: inactive
- AC50 [9]: 18.4 µM (active)
- outcome [10]: inactive
- outcome [12]: inactive
- outcome [15]: inactive
- outcome [17]: inactive

SMILES: COP(=O)(OC)SCn1c(=O)oc2cc(Cl)cnc21
- outcome [1]: inactive
- outcome [2]: inactive
- outcome [3]: inactive
- outcome [4]: inactive
- outcome [5]: inactive
- outcome [19]: inactive
- outcome [6]: inactive
- AC50 [7]: 0.262 µM (active)
- AC50 [8]: 73.4 µM (active)
- outcome [13]: inactive
- AC50 [9]: 9.92 µM (active)
- AC50 [10]: 9.92 µM (active)
- outcome [15]: inactive
- AC50 [17]: 49.1 µM (active)

SMILES: C#CCC1=C(C)C(OC(=O)C2C(C=C(C)C)C2(C)C)CC1=O (centres undefined)
- outcome [1]: inactive
- outcome [2]: inactive
- outcome [3]: inactive
- outcome [4]: inactive
- outcome [5]: inactive
- outcome [6]: inactive
- outcome [7]: inactive
- AC50 [8]: 88.9 µM (active)
- outcome [13]: inactive
- outcome [9]: inactive
- outcome [10]: inactive
- outcome [12]: inactive
- outcome [18]: inactive
- AC50 [14]: 45.8 µM (active)
- AC50 [15]: 86.7 µM (active)
- outcome [16]: inactive
- outcome [17]: inactive

SMILES: CN(C)C(=O)Nc1cccc(C(F)(F)F)c1
- AC50 [1]: 50 µM (active)
- outcome [2]: inactive
- AC50 [3]: 50 µM (active)
- outcome [4]: inactive
- outcome [5]: inactive
- outcome [19]: inactive
- AC50 [6]: 78.8 µM (active)
- AC50 [7]: 81 µM (active)
- outcome [8]: inactive
- outcome [13]: inactive
- AC50 [9]: 1.22 µM (active)
- outcome [10]: inactive
- outcome [15]: inactive
- outcome [17]: inactive
